Source: PubChem BioAssay
Hits are enriched below; roughly 4.8% of the tested compounds scored in any of these assays.
Calb FLC: C. albicans growth modulation with fluconazole; AID 1979; growth inhibition, % (no concentration beside the values); 300,000 tested, 0.57% active; C. albicans CaCi-2 (fluconazole-resistant clinical isolate) + fluconazole, Alamar Blue growth, 48 h;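 active = growth inhibition above about 58% in most replicates, limit read from the data, passing the limit was not always enough; inconclusive = exactly half the replicates above a set limit; inactive = most replicates below a set limit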;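 note: all wells also contain fluconazole at 8 µg/ml as a sub-toxic cotreatment; 0% = median of DMSO wells and 100% = median of geldanamycin control wells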
CSC inhib: blocks cancer stem cells | cancer stem cell-like cells viability, luminescence | inhibition, % at 7.5 µM | 300,000 tested, 1.1% active; in the data active = inhibition above about 75%; inconclusive = no clear call, values can overlap the other calls; tested in HMLE shEcad cells
Beta cell apopt: beta cell apoptosis inhibition; INS-1E cytokine-induced death, ATP luminescence, 48 h; percent of positive-control rescue, neutral wells zero; 300,000 tested, 0.8% active; protection from apoptosis, % (concentration not given with the values); AID 435005;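 active = Every replicate reaches about 75%, or at least half do and their mean reaches it too, limit read from the data; inconclusive = At least half of replicates reach the limit but their mean does not; inactive = Under half of replicates reach the limit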;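 note: 0% = cytokine-treated negative control wells and 100% = positive control rescue; higher means more ATP so stronger rescue from cytokine killing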
MPTP block: permeability transition pore inhibition | isolated mouse mitochondria, Ca2+ swelling absorbance, 30 min | inhibition, % at 10 µM | 360,000 tested, 1.4% active;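 active = inhibition of 50% or more, scaled per plate between neutral and stimulator controls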;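 note: 0% = DMSO wells given calcium and 100% = 1 mM EGTA wells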
Mdm2 MdmX PPI: inhibitors of human Mdm2/MdmX interaction. SaOS-2 split-luciferase Mdm2/MdmX complementation, luminescence. inhibition, % at 8 µM. 330,000 tested, 3% active. O15151+Q00987;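 active = inhibition of at least 50% at 8 µM in the primary screen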
Active calls of the source: *; ? = inconclusive; nt = not tested or not shown.

SMILES | Calb FLC | CSC inhib | Beta cell apopt | MPTP block | Mdm2 MdmX PPI
CC(Sc1ccc(Cl)cc1)C(=O)NCc1ccc2c(c1)OCO2 (stereo unspecified) | 97* | -19 | 2 | -6 | 20
Cc1ccc(C)c(OCc2nc(-c3cccnc3)no2)c1 | 28 | nt | nt | 0 | 19
CCOc1ccc(C(=O)NC(=S)Nc2ccccc2N2CCOCC2)cc1Br | 0 | 101* | -7 | 2 | 28
C/C(=N\Nc1nc(C)cc(-c2ccccc2)n1)c1ccccc1 | 6 | -13 | 82* | 1 | 9
COc1ccc(-n2nnnc2CNC(=O)C(=O)c2c[nH]c3ccccc23)cc1 | 7 | -2 | nt | -1 | -3
C=CCn1c(O)c(C2=c3ccccc3=NC2=O)c2ccccc21 | 1 | 96* | 7 | -1 | 31
CCC(CNc1cc(OC)cc2cccnc12)NC1CCCCC1 (stereo unspecified) | -13 | 27 | 101* | 1 | nt
O=C(N/N=C/c1ccc(Cl)cc1Cl)c1cccc(N2CCCC2=O)c1 | 27 | 4 | 6 | 0 | 4
COc1ccc(COC[B-](F)(F)F)cc1 | nt | nt | nt | 0 | nt
CC(Cc1ccccn1)NC(=O)CCc1nnc(C2CCCCC2)o1 (stereo unspecified) | 5 | -2 | -1 | -1 | -7
O=C1NC[C@@H](CCCCN2C[C@H](Cc3ccc(O)cc3)N(Cc3ccccc3)C(=O)C2=O)N(CCc2ccc(O)cc2)C1=O | nt | nt | nt | -1 | nt
O=C(O)CN=C(Nc1cc(Cl)cc(Cl)c1)NC(c1ccccc1)c1ccccc1 | nt | nt | nt | 36 | nt
N/C(=N\OC(=O)c1ccc2c(c1)OCO2)c1cccc(Br)c1 | 14 | -9 | -9 | -2 | 10
Cc1ccc(Sc2ccc(/C=C3/C(=O)NN(c4ccccc4)C3=O)o2)cc1 | -11 | 89* | 3 | 13 | -1
Cc1c(C(=O)NCc2ccc(F)cc2)sc(=O)n1Cc1ccccc1 | nt | nt | nt | 0 | nt
CC(=O)NC(CCS(C)(=O)=O)C(=O)Nc1cc(Cl)ccc1Cl (stereo unspecified) | -4 | -13 | 0 | -2 | -3
Cc1ccccc1OCC(=O)Nc1ccccc1NC(=O)c1ccco1 | -1 | -12 | nt | 1 | 5
CCCCCCCNC1=CC(=O)CC(c2ccccc2)C1 (stereo unspecified) | -32 | 45 | 91* | 26 | 42
O=C(Cc1ccccc1)NNc1ccc2ccccc2c1 | ? | 88* | 3 | 0 | 28
N/C(=N\OC(=O)c1ccc(=O)n(Cc2ccccc2)c1)c1ccccn1 | -4 | -9 | -6 | -2 | 21
Cc1ccc(-c2nn(-c3ccccc3)cc2CO)cc1 | 0 | 9 | -5 | 0 | -64
CCS(=O)(=O)N1Cc2ccccc2CC1C(=O)N(C)CC(=O)Nc1ccc(F)c(F)c1F (stereo unspecified) | 2 | -18 | 0 | 1 | -9
Cc1ccccc1CNC(=O)C1CCCN(c2nnc(C)c3c(C)n(-c4ccccc4)nc23)C1 (stereo unspecified) | -17 | 11 | 11 | 1 | 33
O=C(CNc1ccc2ccccc2c1)NNC1=NCCC1 | 22 | -5 | 1 | 0 | 5
O=C(Nc1ccc(Cl)cc1)Nc1ccccc1C(=O)NCc1ccco1 | -1 | nt | nt | 2 | 5
SMILES | Calb FLC | CSC inhib | Beta cell apopt | MPTP block | Mdm2 MdmX PPI
COc1cc(OC)cc(C(=O)NNC(=O)c2cc3ccccc3cc2O)c1 | 81* | 32 | 4 | 0 | 43
CC(/C=C1\SC(=S)N(NC(=O)c2ccc(O)cc2)C1=O)=C\c1ccccc1 | -13 | 76* | 6 | -1 | -4
COc1cc(/C=C(\C#N)C(=O)N2CCOCC2)ccc1OCc1ccccc1 | -7 | -2 | -2 | 0 | -32
O=[N+]([O-])c1ccc(CP(=O)(c2ccccc2)c2ccccc2)cc1 | 4 | 81* | 22 | 1 | -4
O=c1c2cc(Br)ccc2[nH]c(=S)n1Cc1ccccc1 | -7 | nt | nt | 0 | 30
O=S(=O)(NCC(c1ccco1)N1CCN(c2ccc(F)cc2)CC1)c1ccc2c(c1)OCCO2 (stereo unspecified) | 114* | nt | 1 | 0 | 22
COc1ccc(-c2nn(-c3ccccc3)cc2C(=O)N(C)CC(=O)Nc2cccc(F)c2)cc1 | nt | 80* | 15 | 1 | 10
Cc1ccc(-c2cc(-c3ccccc3Cl)[nH]n2)c(O)c1 | 0 | 112* | 19 | 18 | -68
O=C(NC(Cc1ccccc1)C(=O)NCc1ccccn1)c1ccco1 (stereo unspecified) | 103* | nt | 1 | 1 | -16
CC(=O)N1CCC(c2nc3ccccc3n2C(C)C(=O)NCc2ccccc2)CC1 (stereo unspecified) | nt | nt | nt | 1 | nt
Cc1ccc(Nc2nc(N3CCOCC3)c3ccccc3n2)cc1 | -17 | -9 | 22 | 7 | 32
Cc1ccc(C(C[N+](=O)[O-])n2nc(C)cc2C)cc1 (stereo unspecified) | 0 | 101* | 10 | 22 | 30
C[C@H](CO)N1C[C@H](C)[C@H](CN(C)C(=O)Nc2ccc(F)cc2)OCc2ccccc2-c2c(n(C)c3ccccc23)C1=O | nt | nt | nt | 0 | nt
COc1ccc(COc2cc(-c3cccc(OC)c3)nc3ccc(NC(=O)c4ccc(N(C)C)cc4)cc23)cc1 | -7 | 80* | 3 | 2 | 39
CC(=O)Nc1ccc(OCC(O)CN2CCN(c3cc(Cl)ccc3C)CC2)cc1 (stereo unspecified) | -37 | 84* | nt | -4 | 11
O=C(N/N=C/c1cccs1)c1cccc(S(=O)(=O)Nc2ccc(Cl)cc2)c1 | -8 | -4 | 0 | 10 | 31
Cc1nc2c(OCc3cc(Cl)cc(Cl)c3)cccn2c1N(C)C(=O)CCC1CCCC1 | nt | nt | nt | 0 | nt
O=C(/C=C/c1cccnc1)c1cc(F)ccc1O | -13 | 0 | -4 | 1 | 6
COCCCN1C(=O)C(CC(=O)NC2CCCC2)CC(C(=O)N(C(C)C)C(C)C)=C1C (stereo unspecified) | nt | nt | nt | 1 | nt
CCOC(=O)N1CCN(C(=O)CCC(=O)c2ccc(OCC)cc2)CC1 | -2 | -8 | nt | -2 | 7
CC(C)(C)c1ccc(Oc2ccc(NC(=O)C3CC=CCC3C(=O)O)cc2)cc1 (stereo unspecified) | -14 | 80* | 2 | 0 | -19
CC(=O)c1cc2ccc(O)cc2oc1=O | 1 | 14 | -1 | 1 | -4
COC(=O)c1c[nH]n2c(=O)c(Cc3ccc(F)cc3Cl)c(C)nc12 | 97* | 2 | -1 | 0 | -16
CCn1c(C)c(C)c2cc(C(=O)N3CCc4ccccc4C3)ccc21 | -4 | 62 | 113* | 42 | 49
Cc1nc(NS(=O)(=O)c2ccc(Br)cc2)c2c3c(sc2n1)CCC3 | 92* | -5 | 8 | -14 | 13
C=C[C@@H]1c2c(F)cccc2N(S(=O)(=O)c2ccc(C)cc2)[C@H](c2ccc(OC(C)=O)cc2)C1(C#N)C#N | nt | 112* | -1 | 0 | 37
Cc1cc(C)n(-c2nc(NCCCO)c3c4c(sc3n2)CCCC4)n1 | -9 | 20 | 81* | -4 | 20
CSc1ccccc1NC(=O)CN(C)C(=O)C(C)SCc1nc2sc(C)c(C)c2c(=O)[nH]1 (stereo unspecified) | nt | nt | nt | -1 | nt
COc1ccc(NC(=O)c2oc3ccccc3c2NC(=O)c2ccc(OC)c(OC)c2)c(OC)c1 | nt | nt | nt | 1 | nt
CC(=O)c1ccc(N2CCC(c3cc(-c4ccc(Cl)cc4)n[nH]3)CC2)c([N+](=O)[O-])c1 | -6 | 101* | 40 | 45 | 26
